Inconclusive results are not listed. Calls of active or inactive are those of the source. Calls come from the whole dose curve; as a rule, active = well fitted curve in the direction sought with a large enough effect in the repeat runs; inconclusive = weak or mixed curves; inactive = no such curve, though single readings can be large; an effect the other way counts as inactive or inconclusive.
Legend:
[1] = Human pregnane X receptor (PXR) small molecule agonists, qHTS cell viability counter screen (AID 1346977); note: nearly all actives have a fitted effect of over 50% in size
How it was run: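 Tox21 qHTS format; PXR-Luc HepG2, 2,000/well, charcoal-stripped FBS 5%. Cpd exposure 24hr. Read: CellTiter-Fluor fluorescence, multiplexed with luciferase.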

[2] = Caspase-3/7 induction in HepG2 cells by small molecules, qHTS assay (AID 1346978); note: nearly all actives have a fitted effect of over 15% in size
How it was run: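 Wild-type HepG2 cells (2,000/well) were settled 5 h at 37 C, 5% CO2, then exposed to compounds in DMSO for 17 h. Caspase-3/7 activity was read by luminescence 30 min after adding Caspase-Glo 3/7 reagent at room temperature.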

[3] = Caspase-3/7 induction in CHO-K1 cells by small molecules, qHTS cell viability counter screen (AID 1346979); note: nearly all actives have a fitted effect of over 35% in size
How it was run: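 CellTiter-Fluor viability check, qHTS format: wild-type CHO-K1, 16hr compound treatment, 1hr reagent incubation, fluorescence read.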

[4] = Caspase-3/7 induction in CHO-K1 cells by small molecules, qHTS assay (AID 1346980); note: nearly all actives have a fitted effect of over 15% in size
How it was run: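 Wild-type cells were seeded at 1,500 per well and settled 5 hr at 37 C, 5% CO2, then exposed to DMSO-dissolved compounds for 17 hr. Caspase-Glo 3/7 reagent was added, and luminescence was read after 30min at room temperature.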

[5] = Caspase-3/7 induction in HepG2 cells by small molecules, qHTS cell viability counter screen (AID 1346981); note: series mostly up to about 92 µM; nearly all actives have a fitted effect of over 30% in size
How it was run: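 After a 5-hr attachment period at 37 C and 5% CO2, wild-type HepG2 cells received compounds in DMSO. Sixteen hours later CellTiter-Fluor was dispensed and the fluorescent signal quantified after a further hour.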

[6] = target: Nuclear receptor subfamily 1 group I member 2 (Homo sapiens) (UniProt O75469); assay: Human pregnane X receptor (PXR) small molecule agonists, qHTS assay (AID 1346982); note: nearly all actives have a fitted effect of over 35% in size; note: potency is the fitted concentration of half-maximal effect
How it was run: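 Tox21 qHTS; PXR-Luc HepG2; compounds pinned from DMSO; 24 hr, 37 C; ONE-Glo luciferase detection, 30 min room temperature.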

[7] = target: Cytochrome P450 2C19 (Homo sapiens) (UniProt P33261); assay: Cytochrome P450 Family 2 Subfamily C Member 19 (CYP2C19) small molecule antagonists: luciferase reporter qHTS assay (AID 1671197); note: nearly all actives have a fitted effect of over 65% in size; note: potency is the fitted concentration of half-maximal effect; for activity change, negative = inhibition: series mostly up to about 120 µM
How it was run: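 Inhibition of CYP2C19 was scored from loss of luminescence in a P450-Glo proluciferin substrate assay, NADPH-started and run 1 h at 37C, with ketoconazole as positive control.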

[8] = target: Cytochrome P450 2C9 (Homo sapiens) (UniProt P11712); assay: Cytochrome P450 Family 2 Subfamily C Member 9 (CYP2C9) small molecule antagonists: luciferase reporter qHTS assay (AID 1671198); note: nearly all actives have a fitted effect of over 50% in size; note: potency is the fitted concentration of half-maximal effect; for activity change, negative = inhibition: series mostly up to about 120 µM
How it was run: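 CYP2C9 activity was measured with a P450-Glo proluciferin substrate. Enzyme–substrate mix was held with compound for 10 min at room temperature, then NADPH regeneration solution was added for 1 h at 37C. Luciferin product was read as luminescence.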

[9] = target: Voltage-gated inwardly rectifying potassium channel KCNH2 (Homo sapiens) (UniProt Q12809); assay: Human Ether-a-go-go-Related Gene (hERG) channel small molecule antagonists: fluorescence cell-based qHTS assay (AID 1671200);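 note: hERG-expressing U2OS cells given a thallium stimulus after FluxOR II dye loading; series mostly up to about 77 µM; nearly all actives have a fitted effect of over 50% in size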
How it was run: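 Kinetic two-minute fluorescence traces, sampled at 1 s, were collected following thallium stimulus of U2OS cells (1000 per well) that had been cultured overnight at 37 C and loaded with FluxOR II.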

[10] = target: Cytochrome P450 3A4 (Homo sapiens) (UniProt P08684); assay: Cytochrome P450 Family 3 Subfamily A Member 4 (CYP3A4) small molecule antagonists: luciferase reporter qHTS assay (AID 1671201); note: nearly all actives have a fitted effect of over 50% in size; note: potency is the fitted concentration of half-maximal effect; for activity change, negative = inhibition: series mostly up to about 120 µM
How it was run: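 Proluciferin-to-luciferin conversion by CYP3A4, NADPH-regenerated, 1 h RT; luminescence read as RLU. Ketoconazole as control.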

[11] = target: Cytochrome P450 1A2 (Homo sapiens) (UniProt P05177); assay: Cytochrome P450 Family 1 Subfamily A Member 2 (CYP1A2) small molecule antagonists: luciferase reporter qHTS assay (AID 1671199); note: nearly all actives have a fitted effect of over 50% in size; note: potency is the fitted concentration of half-maximal effect; for activity change, negative = inhibition: series mostly up to about 120 µM
How it was run: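 Room-temperature CYP1A2 reaction with proluciferin substrate: compounds added from DMSO, 10 min preincubation, NADPH regeneration for 1 h. Luciferin detection reagent then added; luminescence recorded as RLU.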

[12] = target: Nuclear receptor subfamily 1 group I member 2 (Rattus norvegicus) (UniProt Q9R1A7); assay: Rat pregnane X receptor (rPXR) activation by small molecules, qHTS assay (AID 1346983); conditions: rPXR luciferase reporter cells, One-Glo luminescence, 24 h; max activation: stronger effect = higher value; note: nearly all actives have a fitted effect of over 20% in size
How it was run: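 Cell-based rPXR luciferase reporter assay, 2,000 cells per well, rested 5hr at 37 C before compound addition in DMSO, then 24 hr at 37 C. One-Glo reagent was added and luminescence read after 30 min at room temperature.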

[13] = target: Nuclear receptor subfamily 1 group I member 2 (Homo sapiens) (UniProt O75469); assay: CYP3A4 induction through human pregnane X receptor (PXR) by small molecules, qHTS assay (AID 1346984); note: nearly all actives have a fitted effect of over 40% in size
How it was run: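 Cells (DPX-2; HepG2 with PXR element plus CYP3A4-promoter luciferase) settled 5hr, then were treated 24hr at 37C. A 3hr, 3uM-final Luciferin-IPA step preceded luminescence measurement with One-Glo.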

[14] = target: Cytochrome P450 2D6 (Homo sapiens) (UniProt P10635); assay: Cytochrome P450 Family 2 Subfamily D Member 6 (CYP2D6) small molecule antagonists: luciferase reporter qHTS assay (AID 1671196); note: nearly all actives have a fitted effect of over 50% in size; note: potency is the fitted concentration of half-maximal effect; for activity change, negative = inhibition: series mostly up to about 120 µM
How it was run: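 Room-temperature luminescent CYP2D6 activity assay: compound preincubated 10 min with enzyme–substrate mix, NADPH-initiated reaction 1 h, detection reagent 20 min before reading.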
% is set by controls: 0 for no effect and ±100 for the full control effect.

Chain of Cytochrome P450 3A4 (Homo sapiens) (P08684 whole entry, looked up): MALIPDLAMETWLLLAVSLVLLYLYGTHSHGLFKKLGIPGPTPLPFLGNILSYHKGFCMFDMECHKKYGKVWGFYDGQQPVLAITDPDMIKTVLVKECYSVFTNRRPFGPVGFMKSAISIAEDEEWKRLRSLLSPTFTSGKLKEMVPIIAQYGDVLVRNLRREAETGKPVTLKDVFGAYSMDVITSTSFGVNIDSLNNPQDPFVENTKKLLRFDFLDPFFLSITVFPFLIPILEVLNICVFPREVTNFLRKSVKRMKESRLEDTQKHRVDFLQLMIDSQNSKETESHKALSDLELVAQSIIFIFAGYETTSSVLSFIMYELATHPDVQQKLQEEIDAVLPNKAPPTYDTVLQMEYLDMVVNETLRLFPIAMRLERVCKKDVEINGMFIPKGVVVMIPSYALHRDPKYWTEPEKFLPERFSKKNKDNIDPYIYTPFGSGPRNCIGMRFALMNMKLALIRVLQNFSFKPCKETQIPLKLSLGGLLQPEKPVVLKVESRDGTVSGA
Chain of Voltage-gated inwardly rectifying potassium channel KCNH2 (Homo sapiens) (Q12809 whole entry, looked up): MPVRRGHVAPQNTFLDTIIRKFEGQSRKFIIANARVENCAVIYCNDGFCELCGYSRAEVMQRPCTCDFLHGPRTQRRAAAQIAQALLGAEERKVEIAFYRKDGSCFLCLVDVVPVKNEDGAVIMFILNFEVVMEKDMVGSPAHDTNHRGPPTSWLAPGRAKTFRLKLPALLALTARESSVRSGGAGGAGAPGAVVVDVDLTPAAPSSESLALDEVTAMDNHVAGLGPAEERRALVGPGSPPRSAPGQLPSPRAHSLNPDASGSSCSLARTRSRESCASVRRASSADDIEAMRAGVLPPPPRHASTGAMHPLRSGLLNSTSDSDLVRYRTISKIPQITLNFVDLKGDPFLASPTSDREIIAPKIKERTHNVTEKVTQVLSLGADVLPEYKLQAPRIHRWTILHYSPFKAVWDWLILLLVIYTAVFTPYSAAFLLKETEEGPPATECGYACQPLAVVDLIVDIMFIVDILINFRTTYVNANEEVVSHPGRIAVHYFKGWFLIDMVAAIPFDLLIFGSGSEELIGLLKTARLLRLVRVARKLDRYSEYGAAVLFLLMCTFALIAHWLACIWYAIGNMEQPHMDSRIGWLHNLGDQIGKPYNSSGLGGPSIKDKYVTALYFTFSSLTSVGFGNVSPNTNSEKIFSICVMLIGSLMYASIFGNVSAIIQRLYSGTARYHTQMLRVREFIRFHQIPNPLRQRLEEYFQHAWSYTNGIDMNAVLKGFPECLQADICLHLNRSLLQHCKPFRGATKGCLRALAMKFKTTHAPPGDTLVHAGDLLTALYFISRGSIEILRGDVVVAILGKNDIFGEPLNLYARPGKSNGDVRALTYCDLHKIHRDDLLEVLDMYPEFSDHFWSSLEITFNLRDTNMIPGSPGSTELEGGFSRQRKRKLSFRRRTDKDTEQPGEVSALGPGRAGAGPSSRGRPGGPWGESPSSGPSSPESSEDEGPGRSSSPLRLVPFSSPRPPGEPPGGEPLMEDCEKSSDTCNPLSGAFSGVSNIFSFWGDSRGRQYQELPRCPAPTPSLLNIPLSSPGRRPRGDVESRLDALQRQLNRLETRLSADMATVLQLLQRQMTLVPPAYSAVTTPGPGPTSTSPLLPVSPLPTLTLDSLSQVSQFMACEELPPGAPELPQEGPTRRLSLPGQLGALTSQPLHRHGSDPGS
Chain of Cytochrome P450 2C9 (Homo sapiens) (P11712 whole entry, looked up): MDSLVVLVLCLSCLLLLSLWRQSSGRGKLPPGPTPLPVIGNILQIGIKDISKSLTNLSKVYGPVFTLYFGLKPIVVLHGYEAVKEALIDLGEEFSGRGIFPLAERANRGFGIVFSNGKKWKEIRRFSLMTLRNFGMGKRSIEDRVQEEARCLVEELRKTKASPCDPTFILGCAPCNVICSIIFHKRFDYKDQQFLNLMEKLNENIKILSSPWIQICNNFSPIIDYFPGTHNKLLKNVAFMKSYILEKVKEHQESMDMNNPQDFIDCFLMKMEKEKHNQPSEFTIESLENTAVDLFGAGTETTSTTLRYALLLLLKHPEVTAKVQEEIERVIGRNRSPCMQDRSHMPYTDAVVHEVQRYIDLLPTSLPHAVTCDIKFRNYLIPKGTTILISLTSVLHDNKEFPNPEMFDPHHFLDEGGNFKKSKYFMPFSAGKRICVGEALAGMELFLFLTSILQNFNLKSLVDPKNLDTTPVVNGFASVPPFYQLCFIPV
Chain of Nuclear receptor subfamily 1 group I member 2 (Rattus norvegicus) (Q9R1A7 whole entry, looked up): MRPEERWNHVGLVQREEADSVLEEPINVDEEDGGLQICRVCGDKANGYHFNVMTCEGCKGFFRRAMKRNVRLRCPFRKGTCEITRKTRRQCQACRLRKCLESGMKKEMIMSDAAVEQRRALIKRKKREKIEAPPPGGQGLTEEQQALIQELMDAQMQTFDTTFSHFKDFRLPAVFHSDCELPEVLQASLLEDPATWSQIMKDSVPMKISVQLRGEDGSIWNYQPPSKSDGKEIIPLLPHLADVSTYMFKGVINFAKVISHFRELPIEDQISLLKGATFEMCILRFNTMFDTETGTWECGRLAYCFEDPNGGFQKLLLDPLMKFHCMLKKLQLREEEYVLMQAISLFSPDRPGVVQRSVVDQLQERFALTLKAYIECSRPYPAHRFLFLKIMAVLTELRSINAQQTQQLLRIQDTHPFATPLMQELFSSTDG
Chain of Cytochrome P450 2D6 (Homo sapiens) (P10635 whole entry, looked up): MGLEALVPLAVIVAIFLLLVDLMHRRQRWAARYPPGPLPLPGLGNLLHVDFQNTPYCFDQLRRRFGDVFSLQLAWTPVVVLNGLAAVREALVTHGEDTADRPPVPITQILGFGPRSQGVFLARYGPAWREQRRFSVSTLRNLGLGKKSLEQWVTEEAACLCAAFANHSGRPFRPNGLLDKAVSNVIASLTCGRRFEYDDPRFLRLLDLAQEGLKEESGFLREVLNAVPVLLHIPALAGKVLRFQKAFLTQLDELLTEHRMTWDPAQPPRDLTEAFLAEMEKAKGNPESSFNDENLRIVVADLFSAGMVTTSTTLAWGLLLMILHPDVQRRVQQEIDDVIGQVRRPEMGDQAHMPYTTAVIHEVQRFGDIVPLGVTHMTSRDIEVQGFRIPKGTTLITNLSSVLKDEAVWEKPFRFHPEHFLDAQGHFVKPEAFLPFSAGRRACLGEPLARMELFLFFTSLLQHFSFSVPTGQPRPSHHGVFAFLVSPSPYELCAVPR
Chain of Cytochrome P450 1A2 (Homo sapiens) (P05177 whole entry, looked up): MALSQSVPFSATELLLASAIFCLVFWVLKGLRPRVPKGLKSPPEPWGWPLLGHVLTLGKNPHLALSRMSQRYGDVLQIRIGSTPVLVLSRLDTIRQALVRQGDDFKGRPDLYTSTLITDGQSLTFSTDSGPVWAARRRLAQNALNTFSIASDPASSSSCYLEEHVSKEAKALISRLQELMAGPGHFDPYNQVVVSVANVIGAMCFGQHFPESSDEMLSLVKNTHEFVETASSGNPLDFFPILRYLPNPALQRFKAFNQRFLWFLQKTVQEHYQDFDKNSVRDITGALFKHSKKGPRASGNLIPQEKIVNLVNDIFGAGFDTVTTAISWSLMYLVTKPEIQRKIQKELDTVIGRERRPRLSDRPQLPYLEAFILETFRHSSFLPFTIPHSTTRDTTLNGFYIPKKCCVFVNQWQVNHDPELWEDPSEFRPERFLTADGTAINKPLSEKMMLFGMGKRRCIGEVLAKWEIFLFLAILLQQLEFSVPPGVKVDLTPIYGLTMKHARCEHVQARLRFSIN
Chain of Cytochrome P450 2C19 (Homo sapiens) (P33261 whole entry, looked up): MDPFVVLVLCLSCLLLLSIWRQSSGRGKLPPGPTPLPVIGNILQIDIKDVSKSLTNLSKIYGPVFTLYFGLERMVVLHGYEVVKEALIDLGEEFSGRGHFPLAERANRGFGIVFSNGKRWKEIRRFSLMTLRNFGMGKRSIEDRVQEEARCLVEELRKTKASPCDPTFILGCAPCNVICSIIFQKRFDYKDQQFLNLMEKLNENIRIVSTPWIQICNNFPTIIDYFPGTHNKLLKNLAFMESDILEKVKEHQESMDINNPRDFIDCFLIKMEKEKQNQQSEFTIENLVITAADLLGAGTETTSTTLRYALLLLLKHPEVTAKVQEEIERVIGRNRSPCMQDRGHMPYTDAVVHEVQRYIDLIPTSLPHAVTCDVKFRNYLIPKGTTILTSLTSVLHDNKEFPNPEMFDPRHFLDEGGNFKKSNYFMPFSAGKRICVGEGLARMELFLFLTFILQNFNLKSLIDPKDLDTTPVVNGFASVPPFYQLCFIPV
Chain of Nuclear receptor subfamily 1 group I member 2 (Homo sapiens) (O75469 whole entry, looked up): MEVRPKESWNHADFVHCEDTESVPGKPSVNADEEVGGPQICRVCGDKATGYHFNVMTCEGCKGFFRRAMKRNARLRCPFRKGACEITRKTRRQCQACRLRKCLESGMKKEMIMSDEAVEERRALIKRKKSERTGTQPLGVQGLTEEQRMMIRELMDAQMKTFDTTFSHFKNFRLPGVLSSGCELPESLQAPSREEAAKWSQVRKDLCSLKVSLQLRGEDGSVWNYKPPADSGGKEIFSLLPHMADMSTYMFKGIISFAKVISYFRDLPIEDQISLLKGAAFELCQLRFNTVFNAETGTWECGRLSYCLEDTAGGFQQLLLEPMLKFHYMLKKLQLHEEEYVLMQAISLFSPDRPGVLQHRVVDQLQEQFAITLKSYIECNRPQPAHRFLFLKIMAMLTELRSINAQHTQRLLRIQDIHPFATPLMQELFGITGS

C=CCCCCCCCCC(=O)OCC
inactive: Potency [1] | outcome [2] | Potency [3] | outcome [4] | Potency [5] | Potency [6] | Potency [7] | Potency [8] | Potency [9] | Potency [10]

N[C@@H](CCC(=O)O)C(=O)O
inactive: Potency [1] | outcome [2] | Potency [3] | outcome [4] | Potency [5] | Potency [6] | Potency [9]
active: Potency [7] 71 µM | Potency [11] 39.9 µM

CO[C@@]1(NC(=O)CSC[C@@H](N)C(=O)O)C(=O)N2C(C(=O)O)=C(CSc3nnnn3C)CS[C@@H]21
inactive: Potency [1] | outcome [2] | Potency [3] | outcome [4] | Potency [5] | Potency [6] | Potency [7] | Potency [8] | Potency [11] | Potency [9] | Potency [10]

CC(C)(C)OC(=O)c1cccc(N)c1
active: Potency [6] 28 µM | Potency [7] 25.9 µM | Potency [8] 32.6 µM | Potency [11] 7.29 µM | Potency [10] 16.3 µM
inactive: Potency [1] | outcome [2] | Potency [3] | outcome [4] | Potency [5] | Potency [9]

CCCc1ncc(C[n+]2ccccc2C)c(N)n1
inactive: Potency [1] | outcome [2] | Potency [3] | outcome [4] | Potency [5] | max activation [12] -3.34% | Potency [7] | Potency [8] | Potency [11] | Potency [9] | Potency [10]

CCOc1ccccc1OCC
active: Potency [7] 71 µM
inactive: Potency [1] | outcome [2] | Potency [3] | outcome [4] | Potency [5] | Potency [6] | Potency [9]

O=CN(CCO)CCO
inactive: Potency [1] | outcome [2] | Potency [3] | outcome [4] | Potency [5] | Potency [6] | Potency [7] | Potency [8] | Potency [9] | Potency [10]

CCC(C)(CN(C)C)OC(=O)c1ccccc1 (stereo not drawn)
inactive: Potency [1] | outcome [2] | Potency [3] | outcome [4] | Potency [5] | max activation [12] -1.69%

O=C(O)CNC(=O)c1ccc(CO)o1
inactive: Potency [1] | outcome [2] | Potency [3] | outcome [4] | Potency [5] | Potency [6] | Potency [7] | Potency [8] | Potency [11] | Potency [9] | Potency [10]

CCN[C@@H]1C[C@H](N)[C@@H](OC2OC(CN)=CCC2N)[C@H](O)[C@H]1O[C@H]1OC[C@](C)(O)[C@H](NC)[C@H]1O (stereo partly drawn)
inactive: activity change, negative = cytotoxicity [1] 1.73% [at 0.349 µM] | caspase activation [2] 0.0658% [at 0.349 µM] | activity change, negative = cytotoxicity [3] 2.16% [at 0.349 µM] | activity change, negative = cytotoxicity [5] 3.51% [at 0.349 µM] | activation [6] -3.06% [at 0.349 µM] | max activation [12] -4.25% | Potency [13] | activity change, negative = inhibition [9] -0.868% [at 0.29 µM]

Cc1ccc(C(=O)Nc2ccc(S(=O)(=O)O)c3cc(S(=O)(=O)O)cc(S(=O)(=O)O)c23)cc1NC(=O)c1cccc(NC(=O)Nc2cccc(C(=O)Nc3cc(C(=O)Nc4ccc(S(=O)(=O)O)c5cc(S(=O)(=O)O)cc(S(=O)(=O)O)c45)ccc3C)c2)c1
inactive: Potency [1] | outcome [2] | Potency [3] | Potency [5] | Potency [6] | max activation [12] -1.36% | Potency [13] | Potency [8] | Potency [9] | Potency [10]

CCN(C=O)CC
active: Potency [14] 72.9 µM
inactive: Potency [1] | outcome [2] | Potency [3] | Potency [5] | Potency [6] | Potency [7] | Potency [8] | Potency [11] | Potency [9]

O=C(CO)[C@@H](O)[C@H](O)[C@H](O)CO
inactive: Potency [1] | outcome [2] | Potency [3] | Potency [5] | Potency [6] | Potency [14] | Potency [7] | Potency [8] | Potency [9] | Potency [10]

CO/N=C(\C(=O)N[C@@H]1C(=O)N2C(C(=O)O)=C(CSc3nc(=O)c(O)nn3C)CS[C@H]12)c1csc(N)n1
inactive: Potency [1] | outcome [2] | Potency [3] | Potency [5] | Potency [6] | max activation [12] -3.34% | Potency [13] | Potency [7] | Potency [11] | Potency [9]

CCN(CC#N)c1cccc(C)c1
active: Potency [7] 71 µM | Potency [11] 28.3 µM
inactive: Potency [1] | outcome [2] | Potency [3] | outcome [4] | Potency [5] | Potency [9] | Potency [10]

CC(C#N)(CCC(=O)O)N=NC(C)(C#N)CCC(=O)O (stereo not drawn)
inactive: Potency [1] | outcome [2] | Potency [3] | outcome [4] | Potency [5] | Potency [14] | Potency [7] | Potency [8] | Potency [11] | Potency [9] | Potency [10]

CC(C)C[C@@H](N)C(=O)O
inactive: activity change, negative = cytotoxicity [1] 28.2% [at 19 µM] | caspase activation [2] -0.781% [at 19 µM] | activity change, negative = cytotoxicity [3] -2.25% [at 19 µM] | caspase-3/7 activation [4] -0.0944% [at 19 µM] | activity change, negative = cytotoxicity [5] 1.16% [at 19 µM] | activity change, negative = inhibition [9] 1.04% [at 15.8 µM]

C[C@H]1C[C@H]2[C@@H]3CCC4=CC(=O)C=C[C@]4(C)[C@H]3C(=O)C[C@]2(C)[C@@]1(O)C(=O)CO
active: Potency [8] 13.8 µM | Potency [11] 27.5 µM
inactive: Potency [1] | outcome [2] | Potency [3] | outcome [4] | Potency [5] | Potency [7] | Potency [9] | Potency [10]

C[N+](C)(CCOc1ccccc1)Cc1cccs1
active: Potency [14] 0.195 µM
inactive: Potency [1] | outcome [2] | Potency [3] | outcome [4] | Potency [5] | Potency [7] | Potency [8] | Potency [11] | Potency [10]

CCCCS(=O)(=O)N[C@@H](Cc1ccc(OCCCCC2CCNCC2)cc1)C(=O)O
inactive: Potency [1] | outcome [2] | Potency [3] | Potency [5] | Potency [6] | Potency [14] | Potency [7] | Potency [8] | Potency [11] | Potency [9] | Potency [10]

C=C(C)C(=O)OCC1CCCO1 (stereo not drawn)
inactive: Potency [1] | outcome [2] | Potency [3] | outcome [4] | Potency [5] | Potency [7] | Potency [8] | Potency [11] | Potency [9] | Potency [10]

CC(COc1ccccc1)NN (stereo not drawn)
inactive: Potency [1] | outcome [2] | Potency [3] | Potency [5] | Potency [6] | Potency [14] | Potency [7] | Potency [8] | Potency [11] | Potency [9] | Potency [10]

Reference: PubChem BioAssay (Tox21)
